The results in this text go back to PubChem BioAssay (NCI).

About 83,000 compounds went through this panel and 20% of them were active in at least one assay; those are over-represented in the sample as a whole.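 Assay: single dose, 48 h. Readout: percent growth (0 = no net growth; negative = cell death). Active: <10.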 A number with no mark means an inactive call. Calls of active or inactive are those of the source.

Among the test systems are NCI-H23 lung; NCI-H226 lung; NCI-H322M lung; NCI-H460 lung; NCI-H522 lung; A549/ATCC NSCLC; 786-0 renal; COLO 205 colon; DU-145 prostate; K-562 leukemia; MALME-3M melanoma; MDA-MB-231 breast; RXF 393 renal; SF-268 CNS; SF-295 CNS; SF-539 CNS; UACC-257 melanoma; M14 melanoma; HOP-92 NSCLC.
What all share (experiment): NCI-60 one-dose screen, 48 h (100 = growth as untreated, 0 = no growth, -100 = all killed)
What all share (conditions): 10 µM unless noted

Take `C=C1C(=O)O[C@H]2[C@H]1CC/C(COC(=O)NCc1[nH]nc3ccccc13)=C\CC[C@@]1(C)O[C@@H]21`: the growth in the test on NCI-H23 lung was 69.4%; in the test on NCI-H226 lung it was 65.4%; with NCI-H322M lung it was 87.6%; in the test with NCI-H460 lung, 28.6%; in the test with NCI-H522 lung it was -68.6% (active); in the test with A549/ATCC NSCLC it was 45.6%. Besides, the growth in the test with 786-0 renal is -25.4% (active); with COLO 205 colon it was -76.7% (active); in the test on DU-145 prostate it was 12.2%; with K-562 leukemia, 2.29% (active); with MALME-3M melanoma it was -43% (active); with MDA-MB-231 breast, 49.1%. In addition, the growth was -18.3% (active) with RXF 393 renal; 55.2% in the test on SF-268 CNS; 72.6% with SF-295 CNS; 4.74% (active) with SF-539 CNS; 38% in the test on UACC-257 melanoma; 13.8% in the test on M14 melanoma.

In the case of `O=C(Cc1ccc([N+](=O)[O-])cc1)Oc1ccccc1`, the growth is 109% in the test on NCI-H23 lung; 111% in the test on NCI-H226 lung; 103% with NCI-H322M lung; 114% with NCI-H460 lung; 97.2% in the test on NCI-H522 lung; 111% with A549/ATCC NSCLC. Also, the growth in the test with 786-0 renal is 104%; with COLO 205 colon, 109%; with DU-145 prostate, 129%; in the test with K-562 leukemia, 104%; in the test with MALME-3M melanoma, 146%; with MDA-MB-231 breast, 108%. For the same compound, the growth with RXF 393 renal is 122%; with SF-268 CNS, 111%; in the test on SF-295 CNS it was 121%; with SF-539 CNS, 105%; in the test on UACC-257 melanoma, 110%; in the test with M14 melanoma, 106%.

As for `CC(NC(=O)c1ccccc1)C(=O)Nc1ccccc1` (configuration not stated), the growth with NCI-H23 lung was 105%; in the test with NCI-H226 lung, 104%; in the test on NCI-H322M lung, 127%; in the test on NCI-H460 lung, 118%; with NCI-H522 lung it was 99.6%; in the test on A549/ATCC NSCLC it was 96.3%. Moreover, the growth in the test with 786-0 renal was 105%; in the test on COLO 205 colon, 106%; in the test with DU-145 prostate, 118%; with K-562 leukemia, 91.4%; with MALME-3M melanoma, 145%; with MDA-MB-231 breast, 115%. For the same compound, the growth with RXF 393 renal is 118%; in the test with SF-268 CNS, 108%; in the test with SF-295 CNS, 125%; with SF-539 CNS, 97.2%; with UACC-257 melanoma, 103%; with M14 melanoma it was 103%.

As to `CC(C)(C)c1cc(C[P+](c2ccccc2)(c2ccccc2)c2ccccc2)cc(C(C)(C)C)c1O`, the growth in the test on NCI-H23 lung is -6.21% (active); with NCI-H226 lung, 32.3%; with NCI-H322M lung, -9.5% (active); with NCI-H460 lung it was 3.54% (active); with HOP-92 NSCLC it was -32.6% (active); in the test with 786-0 renal, 8.5% (active). Moreover, the growth with COLO 205 colon is -92.6% (active); in the test on DU-145 prostate it was 20.5%; in the test on K-562 leukemia it was 3.48% (active); with MALME-3M melanoma, -18.1% (active); in the test on MDA-MB-231 breast it was 27.9%; in the test with RXF 393 renal, 11.7%. Besides, the growth is 19.4% in the test on SF-268 CNS, -3.88% (active) in the test on SF-295 CNS, 3.24% (active) in the test with SF-539 CNS and 11.7% in the test with M14 melanoma.

For the compound `COc1cc(C2CC(c3ccc(C)cc3)=NN2C=O)ccc1Oc1ccnc2cc(Cl)ccc12` (configuration not stated), the growth in the test on NCI-H23 lung is 58.6%; in the test on NCI-H226 lung, 49.1%; in the test on NCI-H322M lung it was 91.1%; with NCI-H460 lung, 62.7%; with NCI-H522 lung, 28.3%; in the test with A549/ATCC NSCLC it was 67.8%. Moreover, the growth is 18% in the test on 786-0 renal; 108% in the test with COLO 205 colon; 89% with DU-145 prostate; 109% with K-562 leukemia; 98% in the test on MALME-3M melanoma; 36.1% with MDA-MB-231 breast. Also, the growth in the test on RXF 393 renal is 0.362% (active); with SF-268 CNS it was 16.3%; in the test on SF-295 CNS, 1.79% (active); with SF-539 CNS, 4.72% (active); in the test on UACC-257 melanoma, 103%; in the test with M14 melanoma, 106%.

Regarding `COc1ccc(CNc2c3ccccc3nc3ccc(OC)cc23)cc1`, the growth was 21.4% in the test with NCI-H23 lung; 33.8% in the test on NCI-H226 lung; 23.5% in the test on NCI-H322M lung; 6.48% (active) with NCI-H460 lung; 26.2% in the test on NCI-H522 lung; 14.6% with A549/ATCC NSCLC. In addition, the growth with 786-0 renal was 15%; in the test on COLO 205 colon, -51.4% (active); in the test on DU-145 prostate, 20%; in the test with K-562 leukemia it was 0.27% (active); in the test with MALME-3M melanoma, 7.06% (active); in the test with MDA-MB-231 breast it was 23.6%. Besides, the growth with RXF 393 renal was -2.57% (active); in the test on SF-268 CNS, 40.2%; with SF-295 CNS, 19.4%; in the test with SF-539 CNS, 8.46% (active); in the test with UACC-257 melanoma, 6.58% (active); in the test on M14 melanoma, 19.5%.

On to `O/N=C/c1ccncc1`, for which the growth is 101% in the test on NCI-H23 lung; 107% in the test on NCI-H226 lung; 110% with NCI-H322M lung; 106% in the test on NCI-H460 lung; 83.7% in the test with NCI-H522 lung; 96.5% in the test with A549/ATCC NSCLC. For the same compound, the growth is 109% in the test on 786-0 renal; 108% in the test on COLO 205 colon; 103% in the test on DU-145 prostate; 106% in the test with K-562 leukemia; 98.7% with MALME-3M melanoma; 118% with MDA-MB-231 breast. Besides, the growth is 122% in the test on RXF 393 renal; 111% in the test with SF-268 CNS; 96% with SF-295 CNS; 115% in the test on SF-539 CNS; 100% with UACC-257 melanoma; 115% in the test with M14 melanoma.

`CCC1=CC2CN(C1)Cc1c([nH]c3ccccc13)[C@@](C(=O)OC)(c1cc3c(cc1OC)N(C)[C@H]1[C@@](O)(C(=O)OC)[C@H](OC(C)=O)[C@]4(CC)C=CCN5CC[C@]31[C@@H]54)C2` (some centres not stated): the growth with NCI-H23 lung is 3.64% (active); in the test with NCI-H226 lung it was -1.33% (active); with NCI-H322M lung, 70%; with NCI-H460 lung, 3.4% (active); in the test with NCI-H522 lung, -4.74% (active); in the test with A549/ATCC NSCLC, 11%. Moreover, the growth with 786-0 renal was -8.81% (active); in the test with COLO 205 colon it was -75% (active); with DU-145 prostate, -30.1% (active); with K-562 leukemia it was 17%; in the test on MALME-3M melanoma, 44.5%; in the test with MDA-MB-231 breast, 30.3%. The growth in the test on RXF 393 renal was 47.1%; with SF-268 CNS, 17.4%; in the test on SF-295 CNS, 15.4%; with SF-539 CNS it was 6.49% (active); with UACC-257 melanoma, 59.1%; in the test with M14 melanoma, -36.8% (active).
